# Results taken from article PMC11006913.
# Residue numbers refer to the chain shown, from its start.
# Key:
# Assay in all cases: PBM; 200 nM protein, PBS
# Settings in all cases: dsDNA, one strand shown
# [1] = biological target: T1, VENTX (Homo sapiens, UniProt O95231 78-163, R121Q)
# T1 sequence: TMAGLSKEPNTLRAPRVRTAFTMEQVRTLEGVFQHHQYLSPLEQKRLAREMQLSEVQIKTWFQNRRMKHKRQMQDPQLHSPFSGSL
# [2] = biological target: ALX3 (Homo sapiens, UniProt O95076 139-225, N203Q)
# [3] = biological target: ALX3 (Homo sapiens, UniProt O95076 139-225)
# Sequence of ALX3 (Homo sapiens, UniProt O95076 139-225) (O95076 139-225): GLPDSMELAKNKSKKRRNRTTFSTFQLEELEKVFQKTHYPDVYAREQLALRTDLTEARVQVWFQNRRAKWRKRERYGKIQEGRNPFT
# [4] = biological target: VAX1 (Homo sapiens, UniProt Q5SQQ9 86-172)
# Sequence of VAX1 (Homo sapiens, UniProt Q5SQQ9 86-172) (Q5SQQ9 86-172): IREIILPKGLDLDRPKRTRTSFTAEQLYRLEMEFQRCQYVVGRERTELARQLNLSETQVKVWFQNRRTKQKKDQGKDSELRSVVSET
# [5] = biological target: VAX1 (Homo sapiens, UniProt Q5SQQ9 86-172, T142I)
# Sequence of VAX1 (Homo sapiens, UniProt Q5SQQ9 86-172, T142I) (Q5SQQ9 86-172 T142I): as the sequence (Q5SQQ9 86-172) above, with T57I counted along it
# [6] = biological target: ALX3 (Homo sapiens, UniProt O95076 139-225, N203S)
# Sequence of ALX3 (Homo sapiens, UniProt O95076 139-225, N203S) (O95076 139-225 N203S): as the sequence (O95076 139-225) above, with N65S counted along it
# [7] = biological target: VAX1 (Homo sapiens, UniProt Q5SQQ9 86-172, K157R)
# Sequence of VAX1 (Homo sapiens, UniProt Q5SQQ9 86-172, K157R) (Q5SQQ9 86-172 K157R): as the sequence (Q5SQQ9 86-172) above, with K72R counted along it
# [8] = biological target: HOXB9 (Homo sapiens, UniProt P17482 171-250, T197M)
# Sequence of HOXB9 (Homo sapiens, UniProt P17482 171-250, T197M) (P17482 171-250 T197M): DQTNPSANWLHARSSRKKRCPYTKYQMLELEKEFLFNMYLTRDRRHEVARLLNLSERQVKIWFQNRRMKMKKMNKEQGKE
# [9] = biological target: HOXC9 (Homo sapiens, UniProt P31274 178-260, K195R)
# Sequence of HOXC9 (Homo sapiens, UniProt P31274 178-260, K195R) (P31274 178-260 K195R): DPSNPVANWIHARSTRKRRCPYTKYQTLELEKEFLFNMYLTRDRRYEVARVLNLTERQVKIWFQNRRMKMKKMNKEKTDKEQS
# [10] = biological target: HOXC10 (Homo sapiens, UniProt Q9NYD6 254-340)
# Sequence of HOXC10 (Homo sapiens, UniProt Q9NYD6 254-340) (Q9NYD6 254-340): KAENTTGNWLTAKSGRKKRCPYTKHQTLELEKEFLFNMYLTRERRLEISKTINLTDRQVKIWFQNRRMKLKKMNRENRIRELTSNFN
# [11] = biological target: ALX4 (Homo sapiens, UniProt Q9H161 200-286, Q225E)
# Sequence of ALX4 (Q9H161 200-286 Q225E): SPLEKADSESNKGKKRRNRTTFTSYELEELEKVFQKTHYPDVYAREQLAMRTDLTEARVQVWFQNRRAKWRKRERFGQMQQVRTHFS
# [12] = biological target: HOXA2 (Homo sapiens, UniProt O43364 129-215, R185T)
# Sequence of HOXA2 (Homo sapiens, UniProt O43364 129-215, R185T) (O43364 129-215 R185T): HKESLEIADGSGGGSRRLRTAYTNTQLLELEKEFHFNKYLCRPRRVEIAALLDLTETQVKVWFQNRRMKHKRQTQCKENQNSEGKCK
# [13] = biological target: HOXB9 (Homo sapiens, UniProt P17482 171-250)
# Sequence of HOXB9 (Homo sapiens, UniProt P17482 171-250) (P17482 171-250): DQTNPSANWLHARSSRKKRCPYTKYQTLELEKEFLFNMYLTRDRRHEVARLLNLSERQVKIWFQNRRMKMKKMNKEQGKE
# [14] = biological target: HOXC9 (Homo sapiens, UniProt P31274 178-260)
# Sequence of HOXC9 (Homo sapiens, UniProt P31274 178-260) (P31274 178-260): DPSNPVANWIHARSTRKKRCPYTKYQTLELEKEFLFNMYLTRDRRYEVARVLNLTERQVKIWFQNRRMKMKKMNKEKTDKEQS
# [15] = biological target: HOXD13 (Homo sapiens, UniProt P35453 263-343, T313R)
# Sequence of HOXD13 (Homo sapiens, UniProt P35453 263-343, T313R) (P35453 263-343 T313R): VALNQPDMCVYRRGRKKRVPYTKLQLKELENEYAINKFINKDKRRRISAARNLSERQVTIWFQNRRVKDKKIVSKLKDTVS
# [16] = biological target: HOXC9 (Homo sapiens, UniProt P31274 178-260, R193K)
# Sequence of HOXC9 (Homo sapiens, UniProt P31274 178-260, R193K) (P31274 178-260 R193K): as the sequence (P31274 178-260) above, with R16K counted along it
# [17] = biological target: HOXA2 (Homo sapiens, UniProt O43364 129-215, R185K)
# Sequence of HOXA2 (Homo sapiens, UniProt O43364 129-215, R185K) (O43364 129-215 R185K): as the sequence (O43364 129-215 R185T) above, with T57K counted along it
# [18] = biological target: HOXD13 (Homo sapiens, UniProt P35453 263-343)
# Sequence of HOXD13 (Homo sapiens, UniProt P35453 263-343) (P35453 263-343): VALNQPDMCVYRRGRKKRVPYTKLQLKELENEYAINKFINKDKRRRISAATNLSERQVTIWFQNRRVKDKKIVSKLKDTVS
# [19] = biological target: HOXC10 (Homo sapiens, UniProt Q9NYD6 254-340, K271E)
# Sequence of HOXC10 (Homo sapiens, UniProt Q9NYD6 254-340, K271E) (Q9NYD6 254-340 K271E): as the sequence (Q9NYD6 254-340) above, with K18E counted along it
# [20] = biological target: HOXD13 (Homo sapiens, UniProt P35453 263-343, T313A)
# Sequence of HOXD13 (Homo sapiens, UniProt P35453 263-343, T313A) (P35453 263-343 T313A): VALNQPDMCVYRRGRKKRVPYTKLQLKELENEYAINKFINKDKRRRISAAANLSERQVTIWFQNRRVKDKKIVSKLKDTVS
# [21] = biological target: HOXB9 (Homo sapiens, UniProt P17482 171-250, R186Q)
# Sequence of HOXB9 (Homo sapiens, UniProt P17482 171-250, R186Q) (P17482 171-250 R186Q): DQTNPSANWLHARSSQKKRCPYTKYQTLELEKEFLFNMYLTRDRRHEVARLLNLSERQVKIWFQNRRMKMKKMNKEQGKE
# [22] = biological target: HOXC9 (Homo sapiens, UniProt P31274 178-260, R222W)
# Sequence of HOXC9 (Homo sapiens, UniProt P31274 178-260, R222W) (P31274 178-260 R222W): as the sequence (P31274 178-260) above, with R45W counted along it
# [23] = biological target: HOXA2 (Homo sapiens, UniProt O43364 129-215, Y150S)
# Sequence of HOXA2 (Homo sapiens, UniProt O43364 129-215, Y150S) (O43364 129-215 Y150S): as the sequence (O43364 129-215 R185T) above, with Y22S, T57R counted along it
# [24] = biological target: HOXA2 (Homo sapiens, UniProt O43364 129-215)
# Sequence of HOXA2 (Homo sapiens, UniProt O43364 129-215) (O43364 129-215): as the sequence (O43364 129-215 R185T) above, with T57R counted along it
# [25] = biological target: T2, PAX4 (Homo sapiens, UniProt O43316 9-242, R200K)
# T2 sequence: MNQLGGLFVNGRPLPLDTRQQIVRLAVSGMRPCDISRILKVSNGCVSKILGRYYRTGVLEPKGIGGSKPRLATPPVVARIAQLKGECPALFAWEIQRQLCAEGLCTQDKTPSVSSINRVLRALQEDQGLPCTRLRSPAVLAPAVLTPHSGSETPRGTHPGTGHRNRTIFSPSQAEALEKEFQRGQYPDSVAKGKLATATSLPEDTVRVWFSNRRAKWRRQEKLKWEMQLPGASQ
# [26] = biological target: T3, PAX4 (Homo sapiens, UniProt O43316 9-242)
# T3 sequence: T2 sequence with K192R
# [27] = biological target: T4, PAX4 (Homo sapiens, UniProt O43316 9-242, R200Q)
# T4 sequence: T2 sequence with K192Q
# [28] = biological target: T5, PAX4 (Homo sapiens, UniProt O43316 9-242, F177V)
# T5 sequence: T2 sequence with F169V, K192R
# [29] = biological target: T6, PAX4 (Homo sapiens, UniProt O43316 9-242, F177Y)
# T6 sequence: T2 sequence with F169Y, K192R
# [30] = biological target: T7, PAX4 (Homo sapiens, UniProt O43316 9-242, R227W)
# T7 sequence: T2 sequence with K192R, R219W
# [31] = biological target: CRX (Homo sapiens, UniProt O43186 26-111, R41L)
# Sequence of CRX (O43186 26-111 R41L): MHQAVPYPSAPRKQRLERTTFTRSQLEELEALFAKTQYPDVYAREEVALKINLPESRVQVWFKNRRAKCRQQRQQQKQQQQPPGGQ
# Sequence of ALX3 (Homo sapiens, UniProt O95076 139-225, N203Q) (O95076 139-225 N203Q): as the sequence (O95076 139-225) above, with N65Q counted along it
sequence,measurement,setting,value
CACATTAG,binding signal,[1],"11 upbm affinity estimate (log intensity, higher = more binding, comparable within an allelic series)"
same,binding signal,[2],"8.26 upbm affinity estimate (log intensity, higher = more binding, comparable within an allelic series)"
same,binding signal,[3],"10.6 upbm affinity estimate (log intensity, higher = more binding, comparable within an allelic series)"
same,binding signal,[4],"11.3 upbm affinity estimate (log intensity, higher = more binding, comparable within an allelic series)"
same,binding signal,[5],"10.8 upbm affinity estimate (log intensity, higher = more binding, comparable within an allelic series)"
same,binding signal,[6],"8.21 upbm affinity estimate (log intensity, higher = more binding, comparable within an allelic series)"
same,binding signal,[7],"11 upbm affinity estimate (log intensity, higher = more binding, comparable within an allelic series)"
CAATAAAC,binding signal,[8],"9.69 upbm affinity estimate (log intensity, higher = more binding, comparable within an allelic series)"
same,binding signal,[9],"12.5 upbm affinity estimate (log intensity, higher = more binding, comparable within an allelic series)"
same,binding signal,[10],"12.2 upbm affinity estimate (log intensity, higher = more binding, comparable within an allelic series)"
same,binding signal,[11],"10.6 upbm affinity estimate (log intensity, higher = more binding, comparable within an allelic series)"
same,binding signal,[12],"9.38 upbm affinity estimate (log intensity, higher = more binding, comparable within an allelic series)"
same,binding signal,[13],"11.8 upbm affinity estimate (log intensity, higher = more binding, comparable within an allelic series)"
same,binding signal,[14],"12.7 upbm affinity estimate (log intensity, higher = more binding, comparable within an allelic series)"
same,binding signal,[15],"10.9 upbm affinity estimate (log intensity, higher = more binding, comparable within an allelic series)"
same,binding signal,[16],"12.5 upbm affinity estimate (log intensity, higher = more binding, comparable within an allelic series)"
same,binding signal,[17],"11.7 upbm affinity estimate (log intensity, higher = more binding, comparable within an allelic series)"
same,binding signal,[18],"12.2 upbm affinity estimate (log intensity, higher = more binding, comparable within an allelic series)"
same,binding signal,[19],"11.4 upbm affinity estimate (log intensity, higher = more binding, comparable within an allelic series)"
same,binding signal,[20],"11.9 upbm affinity estimate (log intensity, higher = more binding, comparable within an allelic series)"
same,binding signal,[21],"11.5 upbm affinity estimate (log intensity, higher = more binding, comparable within an allelic series)"
same,binding signal,[22],"11.1 upbm affinity estimate (log intensity, higher = more binding, comparable within an allelic series)"
same,binding signal,[23],"10.7 upbm affinity estimate (log intensity, higher = more binding, comparable within an allelic series)"
same,binding signal,[24],"9.11 upbm affinity estimate (log intensity, higher = more binding, comparable within an allelic series)"
TAATGCGA,binding signal,[1],"10.2 upbm affinity estimate (log intensity, higher = more binding, comparable within an allelic series)"
same,binding signal,[25],"11.7 upbm affinity estimate (log intensity, higher = more binding, comparable within an allelic series)"
same,binding signal,[26],"12.1 upbm affinity estimate (log intensity, higher = more binding, comparable within an allelic series)"
same,binding signal,[27],"11.4 upbm affinity estimate (log intensity, higher = more binding, comparable within an allelic series)"
same,binding signal,[28],"10.4 upbm affinity estimate (log intensity, higher = more binding, comparable within an allelic series)"
same,binding signal,[29],"10.9 upbm affinity estimate (log intensity, higher = more binding, comparable within an allelic series)"
same,binding signal,[30],"10.9 upbm affinity estimate (log intensity, higher = more binding, comparable within an allelic series)"
same,binding signal,[31],"10.6 upbm affinity estimate (log intensity, higher = more binding, comparable within an allelic series)"
